Source: PubChem BioAssay (EPA / NIEHS)
Where “and” joins values, the source holds several entries; their conditions need not be identical. Identical values can stand only once. Inconclusive results are not listed. Where a structure was tested more than once in an assay, its records may differ in their call. Calls of active or inactive are those of the source. Rule for the calls, unless noted: active = hit-call score of the fitted dose curve at least 0.9, where 1 is the maximum; inconclusive = response in the unintended direction; inactive = score below 0.9.

Legend:
[1] = molecular target: Steroid hormone receptor ERR1 (Homo sapiens) (UniProt P11474); assay: ATG_ERRa_TRANS: Attagene TRANS-FACTORIAL HepG2 Assay for human Estrogen-Related Receptor alpha (ERRa) (AID 2282971); conditions: HepG2 Attagene TRANS reporter, ERRa transactivation
Procedure, shortened: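 Transfected HepG2, 24 h dosing, ERRa-Gal4 chimera driving GAL4-UAS reporter. Readout: reporter mRNA via RT-PCR plus capillary electrophoresis (fluorescence). Positive direction vs DMSO control.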

[2] = molecular target: X-box-binding protein 1 (Homo sapiens) (UniProt P17861); assay: ATG_Xbp1_CIS: Attagene CIS-FACTORIAL HepG2 Assay for human X-box Binding Protein 1 (XBP1) (AID 2282972; active = hit-call score of the fitted dose curve at least 0.9, where 1 is the maximum; inactive = score below 0.9); conditions: HepG2 XBP1 cis-element reporter, Attagene multiplex; actives raise or lower the signal
Procedure, shortened: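 Read-out: fluorescent reporter mRNA fragments resolved by capillary electrophoresis after RT-PCR. Human HepG2 liver cells carried transfected cis-promoter reporter units and were exposed to chemicals for 24 hours. Gain or loss of signal fitted relative to DMSO baseline.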

[3] = ATG_M_19_TRANS: Attagene TRANS-FACTORIAL HepG2 Assay for M19 Transcription Factor (Internal Marker) (AID 2282974); conditions: HepG2 Attagene TRANS-FACTORIAL M19 internal marker reporter
Procedure, shortened: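 24 h chemical exposure of transiently transfected HepG2 (MRTU library). RNA → oligo(dT) RT → PCR → 6-FAM labelling → HpaI cut → CE fluorescence. Positive-direction fit vs DMSO baseline; background internal-marker readout.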

[4] = molecular target: Estrogen-related receptor gamma (Homo sapiens) (UniProt P62508); assay: ATG_ERRg_TRANS: Attagene TRANS-FACTORIAL HepG2 Assay for human Estrogen-Related Receptor gamma (ERRg) (AID 2282977); conditions: HepG2 Attagene TRANS reporter, ERRg transactivation;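 note: hits increase reporter signal over DMSO so potencies reflect activators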
Procedure, shortened: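 Exogenous NR-Gal4 chimera activity measured as reporter transcript induction after 24 h in transiently transfected HepG2 cells. RNA reverse-transcribed, PCR-amplified, 6-FAM-labelled and resolved by capillary electrophoresis; increase over DMSO baseline.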

[5] = molecular target: Glucocorticoid receptor (Homo sapiens) (UniProt P04150); assay: ATG_GR_TRANS: Attagene TRANS-FACTORIAL HepG2 Assay for human Glucocorticoid Receptor (GR) (AID 2282978); conditions: HepG2 Attagene TRANS GR reporter, mRNA transcription;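 note: activators score as hits since higher reporter transcript over DMSO is fitted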
Procedure, shortened: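 Transient MRTU transfection of HepG2 (GAL4-UAS reporters, exogenous NR-GAL4 chimeras), 24 h dosing. Readout: reporter transcript via RT-PCR + capillary electrophoresis fluorescence. Positive direction vs DMSO baseline.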

[6] = molecular target: Oxysterols receptor LXR-alpha (Homo sapiens) (UniProt Q13133); assay: ATG_LXRa_TRANS: Attagene TRANS-FACTORIAL HepG2 Assay for human Liver X Receptor alpha (LXRa) (AID 2282980); conditions: HepG2 Attagene TRANS reporter, LXRa transactivation
Procedure, shortened: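 Read-out: reporter transcript levels by RT-PCR plus capillary electrophoresis, fluorescence intensity. Transiently transfected HepG2, exogenous NR-GAL4 chimera, GAL4-UAS reporters; 24 h compound exposure. Activity = increase over DMSO negative control.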

[7] = molecular target: Oxysterols receptor LXR-beta (Homo sapiens) (UniProt P55055); assay: ATG_LXRb_TRANS: Attagene TRANS-FACTORIAL HepG2 Assay for human Liver X Receptor beta (LXRb) (AID 2282981); conditions: HepG2 Attagene TRANS GAL4-LXRb reporter, mRNA
Procedure, shortened: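 Measures induction of a Gal4-driven reporter transcript in HepG2 cells expressing an exogenous LXRb-Gal4 fusion. Cells are exposed to compound for 24 h before RNA isolation and RT-PCR with capillary electrophoresis detection.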

[8] = molecular target: Hepatocyte nuclear factor 4-alpha (Homo sapiens) (UniProt P41235); assay: ATG_HNF4a_TRANS: Attagene TRANS-FACTORIAL HepG2 Assay for human Hepatocyte Nuclear Factor 4 alpha (HNF4a) (AID 2282982); conditions: HepG2 HNF4a transactivation reporter, mRNA readout
Procedure, shortened: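 In this trans-factorial format, a chimeric HNF4a-GAL4 fusion drives a GAL4-UAS reporter in transfected HepG2 liver cells. After 24 h treatment, reporter mRNA induction is measured by RT-PCR with capillary electrophoresis, relative to DMSO.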

[9] = molecular target: Bile acid receptor (Homo sapiens) (UniProt Q96RI1); assay: ATG_FXR_TRANS: Attagene TRANS-FACTORIAL HepG2 Assay for Farnesoid X Receptor (FXR) (AID 2282979); conditions: HepG2 Attagene TRANS FXR-GAL4 reporter transcription;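 note: hits raise reporter mRNA above DMSO so AC50 marks FXR activation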
Procedure, shortened: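 Read-out: fluorescent reporter transcripts quantified by capillary electrophoresis after RT-PCR of total RNA. Source cells were HepG2 transiently carrying chimeric NR-GAL4 plus GAL4-UAS reporter units, dosed 24 h. Activity fitted upward relative to DMSO baseline.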

[10] = ATG_GAL4_TRANS: Attagene TRANS-FACTORIAL HepG2 Assay for GAL4 (Internal Marker) (AID 2282976); conditions: HepG2 Attagene TRANS GAL4 internal marker reporter
Procedure, shortened: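 RT-PCR/capillary electrophoresis readout of reporter mRNA. HepG2, transient MRTU transfection (GAL4-UAS reporters), 24 h compound exposure. Background-control endpoint, positive direction vs DMSO baseline.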

Chain of Glucocorticoid receptor (Homo sapiens) (P04150 whole entry, looked up, the tested form may be a part): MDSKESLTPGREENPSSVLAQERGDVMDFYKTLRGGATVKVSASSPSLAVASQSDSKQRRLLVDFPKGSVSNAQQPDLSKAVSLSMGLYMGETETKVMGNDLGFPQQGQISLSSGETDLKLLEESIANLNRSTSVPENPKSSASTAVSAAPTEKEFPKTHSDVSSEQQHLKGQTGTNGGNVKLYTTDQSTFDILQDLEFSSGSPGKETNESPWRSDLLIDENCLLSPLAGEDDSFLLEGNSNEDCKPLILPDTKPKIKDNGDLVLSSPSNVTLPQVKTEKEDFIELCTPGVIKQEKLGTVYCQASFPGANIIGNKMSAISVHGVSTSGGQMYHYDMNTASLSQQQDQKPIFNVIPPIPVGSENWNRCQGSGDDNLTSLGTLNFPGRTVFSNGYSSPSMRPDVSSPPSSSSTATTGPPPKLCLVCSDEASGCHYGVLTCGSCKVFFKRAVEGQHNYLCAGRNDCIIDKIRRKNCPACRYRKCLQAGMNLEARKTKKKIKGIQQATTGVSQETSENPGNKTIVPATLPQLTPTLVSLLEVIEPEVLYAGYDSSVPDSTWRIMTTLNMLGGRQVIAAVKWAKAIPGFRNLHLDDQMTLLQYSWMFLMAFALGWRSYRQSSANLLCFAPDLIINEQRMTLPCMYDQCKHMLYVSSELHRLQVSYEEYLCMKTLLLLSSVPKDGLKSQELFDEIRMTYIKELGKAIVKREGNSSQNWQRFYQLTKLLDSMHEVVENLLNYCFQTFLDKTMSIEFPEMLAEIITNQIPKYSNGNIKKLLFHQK
Chain of Estrogen-related receptor gamma (Homo sapiens) (P62508 whole entry, looked up, the tested form may be a part): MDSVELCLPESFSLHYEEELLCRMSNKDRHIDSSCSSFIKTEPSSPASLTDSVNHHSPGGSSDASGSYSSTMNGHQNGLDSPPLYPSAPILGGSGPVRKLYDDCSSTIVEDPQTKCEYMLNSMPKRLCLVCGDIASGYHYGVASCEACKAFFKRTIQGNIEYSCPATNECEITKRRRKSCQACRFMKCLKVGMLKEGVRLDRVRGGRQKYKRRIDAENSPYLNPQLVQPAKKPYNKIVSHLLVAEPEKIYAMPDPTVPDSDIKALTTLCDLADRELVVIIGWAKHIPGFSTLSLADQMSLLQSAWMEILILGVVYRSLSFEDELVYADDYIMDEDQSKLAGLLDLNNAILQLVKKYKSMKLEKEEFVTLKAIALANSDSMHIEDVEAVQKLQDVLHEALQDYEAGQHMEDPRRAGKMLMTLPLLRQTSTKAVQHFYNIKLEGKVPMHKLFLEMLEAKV
Chain of Hepatocyte nuclear factor 4-alpha (Homo sapiens) (P41235 whole entry, looked up, the tested form may be a part): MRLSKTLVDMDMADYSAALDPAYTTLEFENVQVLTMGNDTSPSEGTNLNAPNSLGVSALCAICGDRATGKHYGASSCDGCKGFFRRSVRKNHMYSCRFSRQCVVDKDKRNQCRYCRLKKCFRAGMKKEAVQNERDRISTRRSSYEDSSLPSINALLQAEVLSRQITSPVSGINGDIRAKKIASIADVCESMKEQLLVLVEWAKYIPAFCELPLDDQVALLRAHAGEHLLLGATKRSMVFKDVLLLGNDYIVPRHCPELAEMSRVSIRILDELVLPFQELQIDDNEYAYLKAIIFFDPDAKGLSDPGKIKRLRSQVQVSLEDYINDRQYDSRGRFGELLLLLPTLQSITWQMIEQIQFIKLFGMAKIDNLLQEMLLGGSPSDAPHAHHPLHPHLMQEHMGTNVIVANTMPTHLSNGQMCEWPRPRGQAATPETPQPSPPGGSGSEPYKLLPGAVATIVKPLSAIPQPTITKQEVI
Chain of Steroid hormone receptor ERR1 (Homo sapiens) (P11474 whole entry, looked up, the tested form may be a part): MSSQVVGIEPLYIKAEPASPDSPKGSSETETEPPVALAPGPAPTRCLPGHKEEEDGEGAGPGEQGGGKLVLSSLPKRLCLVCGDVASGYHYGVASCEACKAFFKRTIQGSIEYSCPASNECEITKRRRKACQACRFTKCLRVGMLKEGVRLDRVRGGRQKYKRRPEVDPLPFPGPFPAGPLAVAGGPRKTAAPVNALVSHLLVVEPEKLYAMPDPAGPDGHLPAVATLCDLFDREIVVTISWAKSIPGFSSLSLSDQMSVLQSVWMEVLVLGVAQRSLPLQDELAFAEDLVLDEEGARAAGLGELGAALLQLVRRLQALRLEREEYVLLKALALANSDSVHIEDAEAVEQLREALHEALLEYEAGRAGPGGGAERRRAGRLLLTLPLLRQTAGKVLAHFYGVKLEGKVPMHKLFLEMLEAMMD
Chain of Oxysterols receptor LXR-alpha (Homo sapiens) (Q13133 whole entry, looked up, the tested form may be a part): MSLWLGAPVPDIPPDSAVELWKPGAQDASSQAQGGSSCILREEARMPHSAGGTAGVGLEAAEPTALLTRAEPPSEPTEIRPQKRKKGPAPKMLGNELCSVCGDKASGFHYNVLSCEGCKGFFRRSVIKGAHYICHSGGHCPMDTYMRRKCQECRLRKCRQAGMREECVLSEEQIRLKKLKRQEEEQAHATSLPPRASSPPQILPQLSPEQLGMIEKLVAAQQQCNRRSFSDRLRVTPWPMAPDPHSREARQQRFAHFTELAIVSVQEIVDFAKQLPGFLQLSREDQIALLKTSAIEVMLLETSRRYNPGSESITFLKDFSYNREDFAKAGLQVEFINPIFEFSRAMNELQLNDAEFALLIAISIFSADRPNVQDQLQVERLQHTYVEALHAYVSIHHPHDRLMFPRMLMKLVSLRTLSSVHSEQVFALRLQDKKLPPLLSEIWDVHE
Chain of Oxysterols receptor LXR-beta (Homo sapiens) (P55055 whole entry, looked up, the tested form may be a part): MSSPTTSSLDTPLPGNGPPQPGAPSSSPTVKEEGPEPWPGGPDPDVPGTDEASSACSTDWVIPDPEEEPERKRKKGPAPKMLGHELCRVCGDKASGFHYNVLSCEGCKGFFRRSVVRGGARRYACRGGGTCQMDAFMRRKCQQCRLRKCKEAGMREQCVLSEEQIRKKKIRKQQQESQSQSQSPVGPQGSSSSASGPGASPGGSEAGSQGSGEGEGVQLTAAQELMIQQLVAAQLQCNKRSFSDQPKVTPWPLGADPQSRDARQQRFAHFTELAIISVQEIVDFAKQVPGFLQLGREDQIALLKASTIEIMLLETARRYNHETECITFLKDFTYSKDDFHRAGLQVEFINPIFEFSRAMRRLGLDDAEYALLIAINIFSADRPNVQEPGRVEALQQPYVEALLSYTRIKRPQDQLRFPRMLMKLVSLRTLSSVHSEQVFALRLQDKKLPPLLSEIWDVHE
Chain of Bile acid receptor (Homo sapiens) (Q96RI1 whole entry, looked up, the tested form may be a part): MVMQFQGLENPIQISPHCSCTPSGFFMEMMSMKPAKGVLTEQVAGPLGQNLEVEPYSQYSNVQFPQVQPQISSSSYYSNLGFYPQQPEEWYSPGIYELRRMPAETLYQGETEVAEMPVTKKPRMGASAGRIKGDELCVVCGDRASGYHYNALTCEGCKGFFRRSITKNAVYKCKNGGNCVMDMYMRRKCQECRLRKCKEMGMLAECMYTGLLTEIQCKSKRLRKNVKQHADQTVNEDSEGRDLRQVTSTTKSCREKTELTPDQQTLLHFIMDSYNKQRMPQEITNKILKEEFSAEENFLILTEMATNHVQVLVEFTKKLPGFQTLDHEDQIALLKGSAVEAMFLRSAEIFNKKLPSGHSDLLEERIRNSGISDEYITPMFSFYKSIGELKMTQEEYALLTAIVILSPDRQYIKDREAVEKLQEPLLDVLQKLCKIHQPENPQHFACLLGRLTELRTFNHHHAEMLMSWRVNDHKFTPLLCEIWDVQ
Chain of X-box-binding protein 1 (Homo sapiens) (P17861 whole entry, looked up, the tested form may be a part): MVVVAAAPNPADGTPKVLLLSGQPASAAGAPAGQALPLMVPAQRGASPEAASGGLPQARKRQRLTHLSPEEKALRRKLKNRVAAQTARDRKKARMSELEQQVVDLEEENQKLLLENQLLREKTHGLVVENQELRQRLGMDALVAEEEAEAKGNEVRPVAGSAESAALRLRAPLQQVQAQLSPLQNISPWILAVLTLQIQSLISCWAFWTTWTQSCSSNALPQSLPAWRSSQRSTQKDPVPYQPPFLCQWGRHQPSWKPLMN

Row | Compound | outcome [1] | outcome [2] | outcome [3] | outcome [4] | outcome [5] | outcome [6] | outcome [7] | outcome [8] | AC50 [2] | AC50 [9] | outcome [9] | outcome [10] | AC50 [7]
1 | O=c1[nH]c(=O)[nH]c(=O)[nH]1 | inactive | inactive | inactive | inactive | inactive | inactive | inactive | inactive |  |  |  |  | 
2 | O=C1C2(Cl)C3(Cl)C4(Cl)C(Cl)(Cl)C5(Cl)C3(Cl)C1(Cl)C5(Cl)C24Cl (stereo not given) | inactive | inactive | inactive | inactive | inactive | inactive | inactive | inactive | 15.9 µM (active) | 4.29 µM (active) and 8.79 µM (active) and 10.4 µM (active) | inactive |  | 
3 | NNC(=S)NN | inactive | inactive | inactive |  |  |  | inactive |  |  |  |  |  | 
4 | CC(=O)C=C(C)C | inactive | inactive |  | inactive | inactive |  | inactive |  |  |  |  | inactive | 
5 | O=[N+]([O-])c1ccc(O)c([N+](=O)[O-])c1 | inactive | inactive |  | inactive |  | inactive | inactive |  |  |  |  |  | 
6 | CCN1CCC2(CC1)COc1cc3c(cc12)N(C(=O)c1ccc(-c2ccc(-c4nnc(C)o4)cc2C)cc1)CC3 | inactive | inactive | inactive |  |  | inactive |  |  |  |  | inactive | inactive | 1.01 µM (active)
7 | O=C1C(Cl)=C(Cl)C(=O)c2ccccc21 | inactive | inactive | inactive | inactive | inactive | inactive |  |  |  |  |  |  | 
8 | CCC[CH2][Sn]([Cl])([Cl])[Cl] | inactive | inactive | inactive | inactive |  |  |  | inactive |  |  | inactive |  | 
9 | CCOC(=O)CP(=O)(OCC)OCC | inactive | inactive | inactive |  |  | inactive |  | inactive |  |  |  | inactive | 
10 | CCSC(C)CC1CC(=O)C(C(CC)=NOC/C=C/Cl)=C(O)C1 (stereo not given) | inactive | inactive | inactive | inactive | inactive | inactive |  |  |  |  |  |  | 
